For 110 compounds, activity increase over dofetilide control, less the hit threshold results are on record in PubChem BioAssay AID1835 (Johns Hopkins Ion Channel Center, 2009).

Each structure is given as a SMILES string. The whole screen tested about 2,400 compounds, of which about 750 (31%) were called active.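 Rule for the calls: active = median signal gain over dofetilide-blocked control wells reaching their mean plus 3 SD, so readout 1 at least 0; inactive = the rest.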 The list shows a part of the results.

Chain of Voltage-gated inwardly rectifying potassium channel KCNH2 (Homo sapiens) (Q12809 whole entry, looked up): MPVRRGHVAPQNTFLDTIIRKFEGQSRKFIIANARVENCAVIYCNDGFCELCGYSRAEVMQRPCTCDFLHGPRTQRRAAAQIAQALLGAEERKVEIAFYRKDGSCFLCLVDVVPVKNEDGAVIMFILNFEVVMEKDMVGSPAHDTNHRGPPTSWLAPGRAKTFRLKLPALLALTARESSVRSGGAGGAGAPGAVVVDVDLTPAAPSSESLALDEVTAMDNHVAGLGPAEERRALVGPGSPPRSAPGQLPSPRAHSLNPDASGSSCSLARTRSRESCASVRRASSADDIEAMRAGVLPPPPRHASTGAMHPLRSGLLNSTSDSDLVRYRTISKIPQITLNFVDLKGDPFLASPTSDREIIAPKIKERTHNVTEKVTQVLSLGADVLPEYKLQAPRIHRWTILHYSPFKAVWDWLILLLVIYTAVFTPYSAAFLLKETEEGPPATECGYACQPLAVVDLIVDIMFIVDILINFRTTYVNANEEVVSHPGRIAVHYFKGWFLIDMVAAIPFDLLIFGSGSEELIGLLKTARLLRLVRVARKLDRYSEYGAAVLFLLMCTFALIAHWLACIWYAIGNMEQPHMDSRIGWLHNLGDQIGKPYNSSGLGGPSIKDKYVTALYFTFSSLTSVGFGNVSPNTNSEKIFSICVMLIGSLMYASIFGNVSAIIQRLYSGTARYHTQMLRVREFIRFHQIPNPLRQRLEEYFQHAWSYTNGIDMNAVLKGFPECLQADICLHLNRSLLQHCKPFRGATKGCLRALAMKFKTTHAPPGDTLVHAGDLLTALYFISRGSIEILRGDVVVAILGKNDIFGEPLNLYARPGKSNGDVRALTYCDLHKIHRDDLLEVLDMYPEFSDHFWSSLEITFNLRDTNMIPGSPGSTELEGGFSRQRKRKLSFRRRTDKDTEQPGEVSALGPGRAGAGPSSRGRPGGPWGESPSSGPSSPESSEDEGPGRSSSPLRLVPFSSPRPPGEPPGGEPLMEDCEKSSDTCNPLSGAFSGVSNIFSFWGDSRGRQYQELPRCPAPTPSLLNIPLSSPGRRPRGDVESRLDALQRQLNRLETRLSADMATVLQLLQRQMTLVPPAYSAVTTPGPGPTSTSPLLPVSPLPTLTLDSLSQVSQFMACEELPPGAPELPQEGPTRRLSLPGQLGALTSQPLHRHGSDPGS

The assay addresses Voltage-gated inwardly rectifying potassium channel KCNH2 (Homo sapiens) (UniProt Q12809). The assay is described as follows: modulators restoring hERG flux under dofetilide – cell-based, thallium flux, duplicate retest, dofetilide IC70, confirmation (AID 1835). The conditions noted are these: hERG cell line, FluxOR thallium flux, dofetilide-blocked; at 10 µM; stronger effect = higher value. A general note: hERG is a cardiac potassium channel; its block is linked to QT prolongation.
Regarding `CC1CCN(C(=S)NC(=O)c2cccs2)CC1`, the activity increase over dofetilide control, less the hit threshold was 10% (active).

`COc1ccc(C(=O)CC(=O)C(=O)Nc2ccccc2Cl)cc1`: the activity increase over dofetilide control, less the hit threshold was 31% (active). Regarding `CC(Oc1ccc(Br)cc1)c1nc2c3ccccc3nc(=S)n2[nH]1` (stereo not given), the activity increase over dofetilide control, less the hit threshold was 0% (inactive). For `Cc1cc(C)c(C(=O)c2ccc(C(=O)N3CCCCC3)cc2)c(C)c1`, the activity increase over dofetilide control, less the hit threshold is 23% (active). As to `S=c1nc[nH]c2c1sc1nc(-c3ccccc3)c3c(c12)CCCC3`, the activity increase over dofetilide control, less the hit threshold is 80% (active).

Regarding `O=c1c2cc(Cl)ccc2[nH]c(=S)n1Cc1cccs1`, the activity increase over dofetilide control, less the hit threshold is -8% (inactive). The same measure for `COc1ccc(OC(=O)Cc2cccc3ccccc23)cc1`: -13% (inactive); for `C/C(=N\NC(=O)c1ccc(Cl)cc1)c1ccc(Br)s1`: -11% (inactive). The value for `O=C(CCN1C(=O)/C(=C\C=C\c2ccccc2)SC1=S)Nc1cccc(C(=O)O)c1` was 93% (active). The same measure for `Fc1cccc2sc(Nc3nnc(-c4ccco4)o3)nc12`: 3% (active).

For the compound `O=C(NC(=S)N1CCCC(C(F)(F)F)C1)c1ccc(F)cc1` (stereo not given), the activity increase over dofetilide control, less the hit threshold was 19% (active). The value for `Cc1ccc(N2C(=O)c3ccccc3C2(O)c2ncc[nH]2)cc1` (stereo not given) was -18% (inactive). The value for `O=C(O)c1cccc2cc(-c3ccccc3)oc(=O)c12` was -13% (inactive); that for `CCOc1ccc(-n2cnc3sc(C)c(C)c3c2=O)cc1` was -13% (inactive). For `CS(=O)(=O)N1CCC(C(=O)Nc2c(F)cccc2F)CC1`, the activity increase over dofetilide control, less the hit threshold was -6% (inactive).

For `N#Cc1c(-c2ccc(Cl)cc2)cc(-c2cccs2)nc1SCC(=O)O`, the activity increase over dofetilide control, less the hit threshold was -22% (inactive). The value for `CCn1c(O)c(N=NC(=S)NCC2CCCO2)c2ccccc21` (stereo not given) was -1% (inactive); that for `CC(C)(C)Cc1nnc(NC(=O)c2ccco2)s1` was -13% (inactive). The same measure for `NC(=O)Cn1c2[n+](c3ccccc31)CC(O)CS2` (stereo not given): -24% (inactive); for `Cc1cccc(C)c1NC(=S)NC(=O)c1ccc(Br)o1`: 73% (active); for `c1ccc(SSc2ccccn2)nc1`: -21% (inactive).

For the compound `COc1cc(/C=N/Nc2nc(N3CCCC3)nc(N3CCCC3)n2)ccc1OCc1ccccc1F`, the activity increase over dofetilide control, less the hit threshold is -34% (inactive).

In the case of `Oc1ccc(N=Nc2ccccc2-c2nn[nH]n2)c(O)c1`, the activity increase over dofetilide control, less the hit threshold is 6% (active). The value for `Fc1ccc(-n2cc(-c3ccccc3)c3c(=S)nc[nH]c32)cc1` was -1% (inactive). With `COc1cccc(C(=O)NNC(=O)C(=O)Nc2cccc(Cl)c2C)c1`, the activity increase over dofetilide control, less the hit threshold is 50% (active). The value for `CCOC(=O)c1cnn(-c2nc(SC)nc3sc4c(c23)CCCC4)c1N` was -1% (inactive). Take `COc1ccc(C(=O)CC(=O)C(=O)Nc2ccc(C)c(Cl)c2)cc1`: the activity increase over dofetilide control, less the hit threshold is 0% (inactive). The same measure for `COc1ccc(OC)c(NC(=S)NC(=O)c2ccc(Br)o2)c1`: 0% (active). The same measure for `O=C(Nc1ncc(Br)s1)C(Cc1ccccc1)n1cccc1` (stereo not given): 22% (active); for `C/C(=N\NC(=O)CSc1nc2ccccc2o1)c1ccc(O)cc1`: -15% (inactive); for `COc1cccc(CN(C)CC2CCCN(CCc3ccc(Cl)cc3)C2)c1OC` (stereo not given): -31% (inactive). The same measure for `CCc1ccc(C(=O)CSc2nc3ccccc3c(=O)[nH]2)cc1`: -16% (inactive).

Consider `O=C(O)c1ccc2c3n(nc2c1)-c1ccc(Cl)cc1CO3`, for which the activity increase over dofetilide control, less the hit threshold is -7% (inactive). The value for `CC(C)CC(=O)Nc1nc(=S)ss1` was -11% (inactive); that for `CCOC(=O)C1=NN(C(=O)c2ccc(C)cc2)C(O)(c2ccc(Cl)cc2)C1` (stereo not given) was 100% (active); that for `COC(=O)c1sc(NC(=S)NC(=O)c2ccc(C)cc2)nc1C` was -3% (inactive). Consider `Cc1ccc(/C=N/NC(=O)c2cc(C)oc2C)o1`, for which the activity increase over dofetilide control, less the hit threshold is -5% (inactive). The value for `O=C(O)c1ccc(S(=O)(=O)/N=C2\C=C(Nc3ccccc3F)C(=O)c3ccccc32)cc1` was 4% (active); that for `CCC1=NN(C(=O)c2ccc(Cl)cc2)C(O)(c2ccc(C)cc2)C1` (stereo not given) was -14% (inactive). The value for `COc1ccc(C)cc1NC(=O)Nc1ccc(C(=O)N2CCCC2)cc1` was -5% (inactive). In the case of `CCN(CC)CCCN1C(=O)c2oc3ccccc3c(=O)c2C1c1cccs1` (stereo not given), the activity increase over dofetilide control, less the hit threshold was 28% (active). Regarding `O=C(COC(=O)c1ccc(Br)o1)NC1CCCCC1`, the activity increase over dofetilide control, less the hit threshold was -6% (inactive). The same measure for `C=Cc1ccc(Cn2c(=O)n(CCCOC)c(=O)c3sccc32)cc1`: -14% (inactive); for `COc1ccc(-c2oc3ccccc3c(=O)c2OC(C)=O)cc1`: 7% (active). The same measure for `CCOc1ccc(N(CC)C(=O)COc2cc(=O)n(C)c3ccccc23)cc1`: 1% (active); for `Cc1c(-c2ccn[nH]2)cc(NC(=O)c2ccc(Cl)cc2)c(=O)n1N`: 7% (active); for `COc1ccc(CCNC(=O)c2cc3ccccc3oc2=O)cc1`: -8% (inactive). The value for `CN(c1ccccc1)S(=O)(=O)c1ccc(Cl)c(C(=O)Nc2nn[nH]n2)c1` was -4% (inactive); that for `CCCC(=O)n1nc(-c2ccccc2)nc1N` was -17% (inactive).

For the compound `COC(=O)C(C)Sc1nnc(Cc2cc(=O)[nH]c(=O)[nH]2)n1-c1cccc(OC)c1` (stereo not given), the activity increase over dofetilide control, less the hit threshold is -17% (inactive). The value for `COc1ccc(-c2nc(=S)c3c([nH]2)Oc2ccc(C)cc2C3)cc1O` was -22% (inactive); that for `CC(C)CCn1c(SCC(=O)NC2CC2)nc2cc(Cl)ccc2c1=O` was -13% (inactive); that for `O=C(O)c1cccc(C(=O)Nc2cccc(NC(=O)C3CCCO3)c2)c1` (stereo not given) was -14% (inactive). The same measure for `COc1ccc2c(c1)O[C@@H](c1cccc(C(F)(F)F)c1)[C@H](OC(=O)NCCc1ccc(OC)c(OC)c1)C2=O`: 3% (active); for `O=C(NC1CCCCC1)c1ccc(COCC(F)(F)F)o1`: -5% (inactive); for `COc1ccccc1NC(=S)NC(=O)c1ccc(-c2ccc(Cl)cc2)o1`: 8% (active).

On to `Oc1c(Br)cc(Br)cc1CNc1cccc2cccnc12`, for which the activity increase over dofetilide control, less the hit threshold is -19% (inactive). The same measure for `CCOC(=O)c1c(NC(=S)NC)sc2c1CCCC2`: 42% (active); for `CC(NC(=O)COC(=O)C1CCC1)c1ccccc1` (stereo not given): -6% (inactive). In the case of `CCc1cccc(C)c1NC(=O)C1=C(C(=O)O)CCCC1`, the activity increase over dofetilide control, less the hit threshold was -14% (inactive).

As to `CC1Cc2ccccc2N1C(=S)NC(=O)c1cccc(Br)c1` (stereo not given), the activity increase over dofetilide control, less the hit threshold was 77% (active).

`COC(=O)CNC(=S)NC(=O)c1ccc(C(C)(C)C)cc1`: the activity increase over dofetilide control, less the hit threshold is -8% (inactive). The value for `O=[N+]([O-])c1cccnc1Sc1n[nH]c(-c2ccc(Cl)cc2)n1` was -14% (inactive); that for `CC12CCC(C(=O)NCc3ccc4c(c3)OCO4)(CC1=O)C2(C)C` (stereo not given) was 5% (active).

For `O=C(CCC1CCCC1)NNC(=O)c1cccc(Cl)c1`, the activity increase over dofetilide control, less the hit threshold is -7% (inactive). The same measure for `N#Cc1ccc(-c2ccc(OCC(=O)Nc3cccnc3)cc2)cc1`: -10% (inactive); for `CCOC(=O)c1c(O)c2ccccc2n(C)c1=O`: 5% (active).

Regarding `CCCn1nnnc1SCC(=O)Nc1nnc(CC)s1`, the activity increase over dofetilide control, less the hit threshold was -6% (inactive). As for `CCOC(=O)c1cccc(C(=O)Nc2nc3ccc(OC)cc3s2)n1`, the activity increase over dofetilide control, less the hit threshold is -14% (inactive).

For the compound `O=C(Cc1ccccc1)Nn1c(-c2ccccc2)nc2ccccc2c1=O`, the activity increase over dofetilide control, less the hit threshold is -15% (inactive).

Take `CCC[C@H]1COCCS(=O)(=O)N1Cc1ccc(Br)cc1`: the activity increase over dofetilide control, less the hit threshold is -4% (inactive).

Turning to `O=C(CN1CCCCCC1)Nc1ccc(Oc2ccccc2)cc1`, the activity increase over dofetilide control, less the hit threshold is -10% (inactive). The same measure for `CCC1Nc2ncnc(N3CCOCC3)c2N(Cc2ccc(C)cc2)C1=O` (stereo not given): -16% (inactive); for `CCOC(=O)C1CCCCN1Cc1ccc(F)cc1` (stereo not given): -14% (inactive); for `COc1ccc(-c2nc3ccc(C(=O)NCC(OC)OC)cc3nc2-c2ccc(OC)c(OC)c2)cc1OC`: -14% (inactive). The value for `CN(C)Cc1c(C(=O)N/N=C/c2ccccc2OCc2c(F)cccc2Cl)nnn1-c1nonc1N` was 40% (active).

For the compound `O=C(O)/C=C/C(=O)Nc1ccc(OC(F)(F)F)cc1`, the activity increase over dofetilide control, less the hit threshold is -3% (inactive).

Turning to `O=C1N(CN2CCN(Cc3ccccc3)CC2)c2ccccc2C12OCCCO2`, the activity increase over dofetilide control, less the hit threshold is -4% (inactive). With `CCCCN(C(=O)CNC(=O)c1cccs1)C(C(=O)NC1CCCC1)c1ccncc1` (stereo not given), the activity increase over dofetilide control, less the hit threshold was -6% (inactive). On to `COC(=O)C1=NN(C(=O)c2cccc(Br)c2)C(O)(c2ccc(Cl)cc2)C1` (stereo not given), for which the activity increase over dofetilide control, less the hit threshold was 86% (active). The value for `CN(Cc1cnn(C)c1)C(=O)C1CCC(=O)N(Cc2cccc(C(F)(F)F)c2)C1` (stereo not given) was -10% (inactive); that for `CC/C(=N\NC(=S)Nc1cccc(C)c1)c1ccccc1` was -1% (inactive); that for `COc1nnc(-c2ccc(C)c(S(=O)(=O)NC(C)(C)CO)c2)c2ccccc12` was -17% (inactive).

With `CC(C)(C)c1nc(SCC(=O)N2CCCC2)c2ccccc2n1`, the activity increase over dofetilide control, less the hit threshold is -15% (inactive).

With `COc1ccc(Cc2c(O)nc(SCC(C)C)[nH]c2=O)cc1`, the activity increase over dofetilide control, less the hit threshold is -18% (inactive). The same measure for `O=C(NNC(=O)C12CC3CC(CC(O)(C3)C1)C2)c1ccccc1O`: -4% (inactive); for `CCCCN(CCCC)C(=S)NC(=O)c1ccccc1Cl`: 83% (active). For the compound `Cc1ccc(C(=O)CC(=O)c2cc(Cl)ccc2O)cc1`, the activity increase over dofetilide control, less the hit threshold was 8% (active). Turning to `O=C(NC(=S)N(Cc1ccccc1)Cc1ccccc1)c1ccccc1F`, the activity increase over dofetilide control, less the hit threshold was 32% (active).

For the compound `N#C/C(=C\c1ccc(-c2ccccc2Cl)o1)C(=O)Nc1nc2ccccc2s1`, the activity increase over dofetilide control, less the hit threshold was -6% (inactive).

As for `CCCn1c(=S)[nH]c2sc3c(c2c1=O)CCCC3`, the activity increase over dofetilide control, less the hit threshold was 76% (active). The value for `Cn1c(NNC(=O)C(c2ccccc2)c2ccccc2)cc(=O)n(C)c1=O` was 7% (active). The value for `CCOc1cccc(/C=N/NC(=O)c2ccc3c(c2)OCCO3)c1O` was -10% (inactive); that for `O=c1c2c3c(sc2[nH]c(=S)n1Cc1ccco1)CCC3` was 18% (active); that for `Clc1ccc(Nc2ccc(Cl)nn2)cc1` was -6% (inactive). The value for `CCOc1c(OC)ccc2c3c(c(=O)oc12)CCCC3` was -20% (inactive); that for `Cc1ccc(NC(=O)CN2C(=O)S/C(=C\c3ccc(-c4cccc(C(=O)O)c4C)o3)C2=O)cc1` was 25% (active); that for `Cc1ccc(/C=C2/C(=N)N3N=C(CC(=O)N4CCCC4)SC3=NC2=O)cc1` was -2% (inactive). Take `O=C(O)C[C@H]1c2cc(F)ccc2S(=O)(=O)N1C1CCCCC1`: the activity increase over dofetilide control, less the hit threshold was -15% (inactive). The value for `Nc1nonc1-n1nnc(C(=O)N/N=C/c2ccccn2)c1-c1ccccc1` was -5% (inactive); that for `Cc1nc2scc(C)n2c(=O)c1S(=O)(=O)Nc1ccc(N2CCOCC2)cc1` was -7% (inactive); that for `CCc1nnc(NC(=O)COc2ccc([N+](=O)[O-])cc2)s1` was -11% (inactive). The value for `O=C1CCCN1C(=O)COc1ccccc1[N+](=O)[O-]` was -13% (inactive). For `CCc1nnc(NC(=O)CCC(=O)N2CCN(C3CCCCC3)CC2)s1`, the activity increase over dofetilide control, less the hit threshold was -22% (inactive). Take `COc1ccc(-c2csc(NC(=S)NC(=O)c3ccco3)n2)cc1`: the activity increase over dofetilide control, less the hit threshold is 11% (active). As to `Cc1oc2cc(O)ccc2c(=O)c1N1C(=O)c2ccccc2C1=O`, the activity increase over dofetilide control, less the hit threshold was -4% (inactive).

As for `COc1ccc(C(CC(=O)O)NC(=O)C(c2ccccc2)c2ccccc2)cc1` (stereo not given), the activity increase over dofetilide control, less the hit threshold was -10% (inactive). The value for `COC(=O)c1c(NC(=O)C(C)(C)C)csc1C` was -11% (inactive). Consider `O=C(NC(=S)Nc1ncc(Br)cc1Br)c1ccccc1`, for which the activity increase over dofetilide control, less the hit threshold was 11% (active). The same measure for `S=c1nc(C2CCCCC2)n(-c2ccccc2)[nH]1`: 24% (active).
